{"source": "ChEMBL document CHEMBL3988442", "about": "“University of Dundee, Small-Polar-MMV Screening Library” (2021)"}
{"molecular_target": "AMP-activated protein kinase, AMPK (Homo sapiens) (UniProt P54646+O43741+P54619+Q9UGJ0+Q9Y478+Q13131+Q9UGI9)", "assay": "AMP-dependent Kinase enzyme assay. An in vitro enzyme assay that detects ADP turnover that is directly proportional to AMPK activity. This uses naive AMPK that is activated during the assay with MK-8722", "type": "functional", "design": "scale not given: direction of the effect not stated beside the values", "conditions": "30 µM", "units": {"Percent Effect": "%"}}
{"smiles": "CCNC(=O)c1ccnc(CC2COc3c(cccc3OC)C2)c1", "note": "(stereo not given)", "Percent Effect": -3.13}
{"smiles": "CN1CC(C(=O)NCCc2ccc3c(c2)OCCO3)CC1=O", "note": "(stereo not given)", "Percent Effect": 2.3}
{"smiles": "CC(C(=O)NC1(C#N)CCCCC1)N1CCc2c(ncn2C)C1", "note": "(stereo not given)", "Percent Effect": -9.22}
{"smiles": "Cc1ccc(C)c(CN(CC(N)=O)C(C)C)c1", "Percent Effect": -8.2}
{"smiles": "CCSc1cccc(NCc2cccnc2)c1", "Percent Effect": -1.67}
{"smiles": "CNC(=O)C1CN(C(=O)Cc2ccc(OC)cc2)Cc2cn(C)nc21", "note": "(stereo not given)", "Percent Effect": -3.48}
{"smiles": "CC(C)(C)NC(=O)CNc1ncc(Br)cn1", "Percent Effect": 7.93}
{"smiles": "CNC(=O)CCOC(=O)c1cccc(-n2ccc(C(F)(F)F)n2)c1", "Percent Effect": 3.59}
{"smiles": "CC(C)N(Cc1ccccn1)C(=O)CN(C)C(=O)c1cccs1", "Percent Effect": 10.8}
{"smiles": "CC(=O)c1cnc(NCCN2CCCC(c3ccccc3)C2)nc1C", "note": "(stereo not given)", "Percent Effect": -7.52}
{"smiles": "CC(C)(C)CC(NC(=O)N1CCS(=O)(=O)CC1)C(F)(F)F", "note": "(stereo not given)", "Percent Effect": -0.804}
{"smiles": "CCNc1ncc(C(=O)NCc2csc(-c3ncccn3)n2)cn1", "Percent Effect": 3.97}
{"smiles": "CN(Cc1ncnn1C1Cc2ccccc2C1)C1CCS(=O)(=O)C1", "note": "(stereo not given)", "Percent Effect": 1.61}
{"smiles": "CCN1CCN(c2ncnc3c2CCN(C(=O)C2CC2)C3)CC1", "Percent Effect": -7.12}
{"smiles": "CC(C)NC(=O)c1nc(Cn2c(C(F)F)nc3ccccc32)no1", "Percent Effect": 12.9}
{"smiles": "CCc1cc(=O)n(CCNC(=O)Nc2ccc(OC(F)(F)F)cc2)cn1", "Percent Effect": -3.24}
{"smiles": "COc1ccccc1S(=O)(=O)N1CCN(C)[C@@H]2CS(=O)(=O)C[C@@H]21", "Percent Effect": -1.29}
{"smiles": "O=C(CCn1cccn1)NCCOc1ncc(Cl)cc1Cl", "Percent Effect": 2.54}
{"smiles": "COC(=O)c1cccc(C(=O)N(CCC#N)CC(C)(C)C)c1", "Percent Effect": 2.62}
{"smiles": "O=C(c1ccc(-n2cnnc2)cc1Cl)N1CCCC2(CCNC2)C1", "note": "(stereo not given)", "Percent Effect": 0.724}
